Legend:
Assay in all cases: log2 ratio of Biotin-Ahx-Ub-VS probe labelling (fragment/DMSO); higher = less target engagement (more negative = stronger competition), active = hit call of the paper (q ≤ 0.05, log2 ratio ≤ -1)
Details in all cases: compound concentration: 200 uM; treatment time: 3 h
USP34 = USP34 (UniProt Q70CQ2)
Method in brief: (§1)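 Global-median-normalised Spectronaut label-free quantities were compared by unpaired t-test, and values are average log2 ratios of fragment over vehicle. Only proteins with ≥2 unique peptides were used. HEK293T lysate (495 µg per sample) was treated in triplicate with fragment at 200 µM or vehicle for 3 h and then with Biotin-Ahx-Ub-VS at 0.5 µM final for 1 h. Labelled DUBs were then NeutrAvidin-enriched, digested with LysC and trypsin, and run by diaPASEF LC-MS/MS.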

USP36 = molecular target: T1, USP36 (UniProt Q9P275)
T1 sequence (whole entry): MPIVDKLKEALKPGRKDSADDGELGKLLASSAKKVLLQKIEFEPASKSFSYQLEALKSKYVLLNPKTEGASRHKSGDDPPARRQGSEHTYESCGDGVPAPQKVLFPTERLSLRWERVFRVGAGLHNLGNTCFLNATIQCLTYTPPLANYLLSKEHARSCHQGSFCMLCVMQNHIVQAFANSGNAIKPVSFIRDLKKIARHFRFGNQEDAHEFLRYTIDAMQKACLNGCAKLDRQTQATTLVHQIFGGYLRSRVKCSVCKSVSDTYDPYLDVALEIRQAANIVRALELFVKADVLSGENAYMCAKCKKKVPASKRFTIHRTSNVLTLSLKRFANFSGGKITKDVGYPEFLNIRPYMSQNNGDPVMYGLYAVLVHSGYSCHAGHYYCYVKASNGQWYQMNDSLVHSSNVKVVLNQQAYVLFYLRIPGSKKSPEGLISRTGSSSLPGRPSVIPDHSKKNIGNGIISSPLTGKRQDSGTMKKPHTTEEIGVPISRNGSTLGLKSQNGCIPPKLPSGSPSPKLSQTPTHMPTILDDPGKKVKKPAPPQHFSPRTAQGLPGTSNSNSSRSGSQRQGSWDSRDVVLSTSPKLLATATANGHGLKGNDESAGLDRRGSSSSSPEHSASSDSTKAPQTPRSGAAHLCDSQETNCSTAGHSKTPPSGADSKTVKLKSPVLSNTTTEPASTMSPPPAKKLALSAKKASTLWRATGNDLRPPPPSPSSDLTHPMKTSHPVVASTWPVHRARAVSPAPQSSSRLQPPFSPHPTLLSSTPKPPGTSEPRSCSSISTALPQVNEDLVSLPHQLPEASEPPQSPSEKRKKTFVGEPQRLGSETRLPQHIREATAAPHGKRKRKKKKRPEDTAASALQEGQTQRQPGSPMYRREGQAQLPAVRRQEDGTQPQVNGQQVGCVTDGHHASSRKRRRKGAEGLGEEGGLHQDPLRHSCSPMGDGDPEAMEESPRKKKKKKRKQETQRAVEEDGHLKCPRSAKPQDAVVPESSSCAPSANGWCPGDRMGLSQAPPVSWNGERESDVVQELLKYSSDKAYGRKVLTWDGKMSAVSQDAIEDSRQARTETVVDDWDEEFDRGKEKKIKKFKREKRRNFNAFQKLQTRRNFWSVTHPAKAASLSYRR
Method in brief: as §1

USP38 = molecular target: T2, USP38 (UniProt Q8NB14)
T2 sequence (whole entry): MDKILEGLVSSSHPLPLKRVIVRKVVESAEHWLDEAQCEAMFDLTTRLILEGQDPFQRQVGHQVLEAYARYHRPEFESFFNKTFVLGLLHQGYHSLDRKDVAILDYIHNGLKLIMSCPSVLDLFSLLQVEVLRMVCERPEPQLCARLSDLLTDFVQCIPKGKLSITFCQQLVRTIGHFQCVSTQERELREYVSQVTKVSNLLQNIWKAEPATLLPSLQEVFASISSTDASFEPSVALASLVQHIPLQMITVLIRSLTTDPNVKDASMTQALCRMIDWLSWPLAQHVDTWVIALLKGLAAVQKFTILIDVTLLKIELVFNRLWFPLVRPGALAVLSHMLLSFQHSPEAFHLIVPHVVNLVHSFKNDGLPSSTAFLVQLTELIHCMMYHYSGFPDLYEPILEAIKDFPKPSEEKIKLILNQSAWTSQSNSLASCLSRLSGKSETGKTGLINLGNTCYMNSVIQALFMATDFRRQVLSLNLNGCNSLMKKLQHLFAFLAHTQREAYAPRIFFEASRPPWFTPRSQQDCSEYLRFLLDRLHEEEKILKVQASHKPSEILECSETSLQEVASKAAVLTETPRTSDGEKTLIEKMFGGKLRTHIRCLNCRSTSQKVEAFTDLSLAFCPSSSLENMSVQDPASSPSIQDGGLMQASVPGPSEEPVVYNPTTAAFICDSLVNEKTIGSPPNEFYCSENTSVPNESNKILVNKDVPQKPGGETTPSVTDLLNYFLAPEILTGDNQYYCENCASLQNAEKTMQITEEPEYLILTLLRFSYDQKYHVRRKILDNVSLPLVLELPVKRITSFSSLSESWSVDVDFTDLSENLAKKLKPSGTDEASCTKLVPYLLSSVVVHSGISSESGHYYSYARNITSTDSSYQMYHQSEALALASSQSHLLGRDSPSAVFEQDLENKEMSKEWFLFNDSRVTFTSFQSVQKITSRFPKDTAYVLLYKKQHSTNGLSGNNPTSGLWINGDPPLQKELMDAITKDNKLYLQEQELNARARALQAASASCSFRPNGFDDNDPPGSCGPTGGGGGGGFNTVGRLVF
Method in brief: as §1

USP39 = molecular target: T3, USP39 (UniProt Q53GS9)
T3 sequence (whole entry): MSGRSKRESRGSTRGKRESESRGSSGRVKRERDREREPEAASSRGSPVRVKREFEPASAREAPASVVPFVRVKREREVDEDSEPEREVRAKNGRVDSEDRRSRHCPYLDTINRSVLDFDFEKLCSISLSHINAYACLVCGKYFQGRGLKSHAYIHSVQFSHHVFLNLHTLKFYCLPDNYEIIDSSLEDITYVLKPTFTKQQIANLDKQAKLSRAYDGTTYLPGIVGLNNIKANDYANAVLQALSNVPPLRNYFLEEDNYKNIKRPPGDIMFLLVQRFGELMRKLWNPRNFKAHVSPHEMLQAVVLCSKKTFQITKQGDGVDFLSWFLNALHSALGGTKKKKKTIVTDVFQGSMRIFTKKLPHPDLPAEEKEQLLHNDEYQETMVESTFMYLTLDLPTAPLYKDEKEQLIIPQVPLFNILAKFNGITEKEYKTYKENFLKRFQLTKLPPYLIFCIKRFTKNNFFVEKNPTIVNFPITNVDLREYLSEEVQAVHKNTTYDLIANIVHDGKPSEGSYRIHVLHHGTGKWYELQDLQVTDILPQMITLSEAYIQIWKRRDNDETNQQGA
Method in brief: as §1

USP4 = molecular target: T4, USP4 (UniProt Q13107)
T4 sequence (whole entry): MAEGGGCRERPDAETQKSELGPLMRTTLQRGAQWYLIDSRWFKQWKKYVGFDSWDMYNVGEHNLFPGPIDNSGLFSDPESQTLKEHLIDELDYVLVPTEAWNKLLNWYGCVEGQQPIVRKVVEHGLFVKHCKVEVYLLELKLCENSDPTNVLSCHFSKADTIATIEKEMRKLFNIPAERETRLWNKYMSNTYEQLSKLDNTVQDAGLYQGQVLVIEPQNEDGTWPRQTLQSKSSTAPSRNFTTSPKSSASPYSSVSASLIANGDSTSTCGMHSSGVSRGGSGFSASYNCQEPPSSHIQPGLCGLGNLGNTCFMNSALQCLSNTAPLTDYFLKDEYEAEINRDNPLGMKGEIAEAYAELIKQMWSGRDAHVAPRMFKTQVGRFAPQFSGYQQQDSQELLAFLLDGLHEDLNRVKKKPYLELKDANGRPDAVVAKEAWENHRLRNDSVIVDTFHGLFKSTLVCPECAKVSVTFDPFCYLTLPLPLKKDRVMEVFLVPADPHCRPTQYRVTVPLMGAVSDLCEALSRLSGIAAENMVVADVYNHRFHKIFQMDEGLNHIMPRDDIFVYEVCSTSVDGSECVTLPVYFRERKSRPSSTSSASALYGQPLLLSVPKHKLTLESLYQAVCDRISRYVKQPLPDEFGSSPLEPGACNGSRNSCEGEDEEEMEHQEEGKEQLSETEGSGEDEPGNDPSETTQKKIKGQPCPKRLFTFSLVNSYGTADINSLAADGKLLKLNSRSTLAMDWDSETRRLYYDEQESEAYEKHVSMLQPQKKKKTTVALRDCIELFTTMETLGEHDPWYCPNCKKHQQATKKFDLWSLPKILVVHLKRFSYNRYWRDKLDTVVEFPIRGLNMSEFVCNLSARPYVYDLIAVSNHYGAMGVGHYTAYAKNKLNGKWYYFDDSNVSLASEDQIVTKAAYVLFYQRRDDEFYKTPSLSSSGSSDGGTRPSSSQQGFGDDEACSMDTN
Method in brief: as §1

Measured: log2 ratio of Biotin-Ahx-Ub-VS probe labelling

Chain of USP34 (Q70CQ2 whole entry, the tested form may be a part): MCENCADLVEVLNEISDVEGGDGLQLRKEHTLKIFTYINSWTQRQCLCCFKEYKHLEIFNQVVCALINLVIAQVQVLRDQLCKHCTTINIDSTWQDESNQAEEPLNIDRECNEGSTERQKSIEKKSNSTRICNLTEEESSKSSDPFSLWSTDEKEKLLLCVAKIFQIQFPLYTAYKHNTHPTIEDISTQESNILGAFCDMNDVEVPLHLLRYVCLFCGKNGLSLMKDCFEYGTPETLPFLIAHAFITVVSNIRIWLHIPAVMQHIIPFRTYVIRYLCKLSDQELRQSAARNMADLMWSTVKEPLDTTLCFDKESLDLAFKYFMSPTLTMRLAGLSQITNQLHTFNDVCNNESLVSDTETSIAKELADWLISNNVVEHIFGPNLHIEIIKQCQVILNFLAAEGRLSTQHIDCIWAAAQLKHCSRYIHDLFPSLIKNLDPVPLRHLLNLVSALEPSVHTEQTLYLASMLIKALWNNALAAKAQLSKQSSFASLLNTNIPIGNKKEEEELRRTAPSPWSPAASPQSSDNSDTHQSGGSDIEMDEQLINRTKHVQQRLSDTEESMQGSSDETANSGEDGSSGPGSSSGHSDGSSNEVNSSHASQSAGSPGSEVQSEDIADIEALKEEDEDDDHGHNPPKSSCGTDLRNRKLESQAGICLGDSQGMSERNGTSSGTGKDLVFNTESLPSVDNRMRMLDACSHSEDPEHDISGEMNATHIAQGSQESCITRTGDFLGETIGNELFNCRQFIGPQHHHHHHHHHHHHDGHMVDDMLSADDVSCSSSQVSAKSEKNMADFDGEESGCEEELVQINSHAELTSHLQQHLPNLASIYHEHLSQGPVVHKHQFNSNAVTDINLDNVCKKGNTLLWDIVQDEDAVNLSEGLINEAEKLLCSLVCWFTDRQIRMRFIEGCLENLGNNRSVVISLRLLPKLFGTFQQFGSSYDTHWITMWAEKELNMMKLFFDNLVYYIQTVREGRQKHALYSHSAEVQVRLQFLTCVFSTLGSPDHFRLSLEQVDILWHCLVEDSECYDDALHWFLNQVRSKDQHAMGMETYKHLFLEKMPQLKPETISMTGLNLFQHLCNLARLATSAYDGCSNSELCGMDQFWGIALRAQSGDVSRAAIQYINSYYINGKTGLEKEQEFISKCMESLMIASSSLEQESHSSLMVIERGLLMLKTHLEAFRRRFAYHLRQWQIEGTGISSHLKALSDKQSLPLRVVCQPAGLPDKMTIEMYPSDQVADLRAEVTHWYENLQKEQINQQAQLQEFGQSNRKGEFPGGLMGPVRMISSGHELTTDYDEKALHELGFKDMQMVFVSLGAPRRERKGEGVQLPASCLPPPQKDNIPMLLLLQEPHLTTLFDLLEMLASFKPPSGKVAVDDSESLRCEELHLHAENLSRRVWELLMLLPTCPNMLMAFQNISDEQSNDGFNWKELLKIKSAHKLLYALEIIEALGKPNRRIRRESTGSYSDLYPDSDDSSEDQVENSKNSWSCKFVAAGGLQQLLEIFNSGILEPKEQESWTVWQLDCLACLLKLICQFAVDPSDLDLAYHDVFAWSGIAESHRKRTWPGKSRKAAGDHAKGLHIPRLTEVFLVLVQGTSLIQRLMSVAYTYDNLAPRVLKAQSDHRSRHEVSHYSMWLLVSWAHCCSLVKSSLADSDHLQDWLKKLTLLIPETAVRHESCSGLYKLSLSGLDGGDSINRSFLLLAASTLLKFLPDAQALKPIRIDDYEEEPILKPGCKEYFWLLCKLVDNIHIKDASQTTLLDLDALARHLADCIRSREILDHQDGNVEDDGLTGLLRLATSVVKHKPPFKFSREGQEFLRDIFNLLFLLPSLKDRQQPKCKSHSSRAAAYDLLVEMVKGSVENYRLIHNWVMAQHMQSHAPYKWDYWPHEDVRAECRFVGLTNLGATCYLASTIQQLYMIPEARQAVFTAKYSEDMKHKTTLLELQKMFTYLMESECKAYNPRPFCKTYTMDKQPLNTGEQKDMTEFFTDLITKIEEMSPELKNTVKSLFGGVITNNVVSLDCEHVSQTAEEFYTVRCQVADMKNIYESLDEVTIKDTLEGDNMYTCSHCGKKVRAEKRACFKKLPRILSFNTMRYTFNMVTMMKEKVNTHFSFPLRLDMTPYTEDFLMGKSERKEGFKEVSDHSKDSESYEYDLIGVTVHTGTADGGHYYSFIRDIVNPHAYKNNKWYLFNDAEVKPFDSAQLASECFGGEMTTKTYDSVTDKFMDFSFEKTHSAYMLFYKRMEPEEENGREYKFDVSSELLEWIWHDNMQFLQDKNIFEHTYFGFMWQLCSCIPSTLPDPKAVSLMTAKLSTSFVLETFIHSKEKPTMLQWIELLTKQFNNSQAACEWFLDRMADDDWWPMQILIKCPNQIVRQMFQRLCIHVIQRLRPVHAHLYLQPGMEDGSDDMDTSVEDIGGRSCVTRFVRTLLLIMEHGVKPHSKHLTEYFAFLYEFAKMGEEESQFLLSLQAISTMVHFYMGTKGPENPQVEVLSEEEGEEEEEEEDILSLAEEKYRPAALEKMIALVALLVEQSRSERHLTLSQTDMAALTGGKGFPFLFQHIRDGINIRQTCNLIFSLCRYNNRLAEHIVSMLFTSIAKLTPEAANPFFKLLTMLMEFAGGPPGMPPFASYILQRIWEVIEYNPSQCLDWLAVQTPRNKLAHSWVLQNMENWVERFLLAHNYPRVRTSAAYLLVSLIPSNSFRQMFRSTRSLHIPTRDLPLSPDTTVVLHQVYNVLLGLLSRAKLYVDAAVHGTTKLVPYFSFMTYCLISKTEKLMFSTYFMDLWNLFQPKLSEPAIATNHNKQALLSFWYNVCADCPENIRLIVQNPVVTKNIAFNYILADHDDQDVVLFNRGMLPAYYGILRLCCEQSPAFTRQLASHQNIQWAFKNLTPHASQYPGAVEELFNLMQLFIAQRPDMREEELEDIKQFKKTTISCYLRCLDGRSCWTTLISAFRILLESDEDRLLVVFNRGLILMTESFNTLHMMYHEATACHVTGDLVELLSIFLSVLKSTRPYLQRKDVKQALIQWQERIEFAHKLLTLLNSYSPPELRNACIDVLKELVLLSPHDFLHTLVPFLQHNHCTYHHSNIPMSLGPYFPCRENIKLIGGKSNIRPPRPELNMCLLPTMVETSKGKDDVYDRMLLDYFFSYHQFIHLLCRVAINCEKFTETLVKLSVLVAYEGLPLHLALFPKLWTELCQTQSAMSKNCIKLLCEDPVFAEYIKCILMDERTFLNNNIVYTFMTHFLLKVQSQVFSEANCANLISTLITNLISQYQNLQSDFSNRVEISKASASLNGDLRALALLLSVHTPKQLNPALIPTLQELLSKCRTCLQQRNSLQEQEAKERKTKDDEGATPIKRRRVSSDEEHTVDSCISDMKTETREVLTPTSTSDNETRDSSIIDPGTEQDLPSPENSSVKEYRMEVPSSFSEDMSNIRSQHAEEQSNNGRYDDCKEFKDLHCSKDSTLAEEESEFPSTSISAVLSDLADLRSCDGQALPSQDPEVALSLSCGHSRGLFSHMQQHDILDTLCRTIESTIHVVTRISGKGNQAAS

Cc1n[nH]c(=O)c2c(NC(=O)CCl)oc(C)c12
inactive: USP34 -0.107 | USP36 0.103 | USP38 0.0131 | USP39 0.082 | USP4 0.0593

Source: the supplement of paper PMC11732987, “Enantioselective OTUD7B fragment discovery through chemoproteomics screening and high-throughput optimisation” (Communications Chemistry, 2025)
